Source: PubChem (National Center for Advancing Translational Sciences (NCATS))
In the library only some 2.7% were active in any assay of this set; here they are far more common.
Nrf2 block: Nrf2 pathway inhibition | Potency, µM (titrated, usually from 46 µM), without a hit: top-dose activity change, negative = inhibition, most hits filed as inhibitors | A549 ARE-Fluc reporter, luciferase luminescence, 18-24 h | AID 504444 | hit rate 2.1% among 360,000; further: potency means the concentration at half of the fitted maximal effect; on the % scale 0 is the no-effect control and ±100 the full control effect; nearly all actives have a fitted effect of over 60% in size
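Two sequential reads on A549 ARE_Fluc cells exposed to compound for 18-24 h: a CellTiter-Fluor fluorescence read for viability, then a luciferase luminescence read for Nrf2/ARE activity.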
LDHA block: blocks human lactate dehydrogenase A; P00338; purified LDHA, NADH/diaphorase-resazurin fluorescence; hits give low values; activity change, % (values are at about 110 or 230 µM); hit rate 0.15% among 480,000; AID 1347041; in the data active means activity change below about -30%; inconclusive means mostly about -25% to -30%;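 further: plate controls were DMSO wells for no effect and wells without enzyme for full effect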
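Remaining NADH was detected by diaphorase (0.133 mg/mL) converting 37 µM resazurin to fluorescent resorufin, read at 0 and 20 minutes. The preceding 5-minute room-temperature reaction used 2 nM LDHA, 0.2 mM sodium pyruvate and 0.06 mM NADH at pH 7.4.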
mIDH1 inhibitor: inhibitors of human mutant IDH1 R132H; O75874; Potency, µM (top dose mostly 76.6 µM), for inactives: at the highest dose activity change, negative = inhibition, most hits filed as inhibitors; IDH1-R132H enzyme, NADPH consumption, diaphorase/resazurin fluorescence; hit rate 0.093% among 390,000; further: potency means the concentration at half of the fitted maximal effect; on the % scale 0 is the no-effect control and ±100 the full control effect; nearly all actives have a fitted effect of over 65% in size
Target sequence (O75874 whole entry R132H, stated change not applied): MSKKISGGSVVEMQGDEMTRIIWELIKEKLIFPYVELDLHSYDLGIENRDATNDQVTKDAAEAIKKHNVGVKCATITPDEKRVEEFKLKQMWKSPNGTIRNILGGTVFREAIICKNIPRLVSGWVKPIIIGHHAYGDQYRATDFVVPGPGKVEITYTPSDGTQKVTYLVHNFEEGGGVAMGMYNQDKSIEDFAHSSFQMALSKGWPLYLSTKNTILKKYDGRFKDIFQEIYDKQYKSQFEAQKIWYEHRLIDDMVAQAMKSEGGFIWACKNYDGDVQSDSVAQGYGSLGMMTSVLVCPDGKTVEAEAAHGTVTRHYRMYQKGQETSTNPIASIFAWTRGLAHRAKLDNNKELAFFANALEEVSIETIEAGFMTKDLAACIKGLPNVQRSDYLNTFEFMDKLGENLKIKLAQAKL
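IDH1-R132H (0.5 ug/mL dispensed) in pH 7.5 Tris buffer was preincubated 30 min with compound, then given a substrate mix of 0.016 mM NADPH and 2 mM alpha-KG for 80 min at room temperature; remaining NADPH was read by diaphorase/resazurin fluorescence.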
Nrf2 activator: activates Nrf2 signaling | AREc32 ARE-luciferase reporter (MCF7-derived line), luminescence, 24 h | Potency, µM (doses to about 46.1 µM), for inactives: at the top dose activation, most hits filed as activators | hit rate 0.31% among 410,000 | AID 624171; further: potency means the concentration at half of the fitted maximal effect; % of control where 0% means no effect; nearly all actives have a fitted effect of over 65% in size
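For detection, Steady-Glo was added and plates sat 30 min at RT; before that, AREc32_Fluc cells grown overnight in OPTI-MEM/5% FBS had been treated with 23 nL compound for 24 hr at 37 deg C.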
ALOX12 inh: ALOX12 (human) lipoxygenase inhibition. Potency, µM (series often up to 108 µM), without a hit: at the highest dose activity change, negative = inhibition, usual class: inhibitors. hit rate 1.1% among 580,000. purified 12hLO, xylenol orange hydroperoxide absorbance. P18054; further: potency means the concentration at half of the fitted maximal effect; on the % scale 0 is the no-effect control and ±100 the full control effect
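Purified human 12hLO (150 nM final) in 25 mM Hepes, 0.01% Triton X-100, pH 7.0 was preincubated 15 min at room temperature with compound. Then 40 uM arachidonic acid was added, 30 min. Hydroperoxide was read by Fe-XO absorbance ratio 573/405 nm.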
A549 viability: A549 cytotoxicity, counter-screen for Nrf2 inhibitors. A549 ARE-Fluc cells, CellTiter-Fluor viability, 18-24 h. Potency, µM (doses to about 46 µM), for inactives: top-dose activity change, negative = cytotoxicity, usual class: inhibitors. hit rate 0.16% among 390,000. AID 504648; further: potency means the concentration at half of the fitted maximal effect; on the % scale 0 is the no-effect control and ±100 the full control effect
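A549 ARE-Fluc cells in 5% FBS OPTI-MEM, 5000 cells/well, rested 2 h then exposed to compounds in concentration-response for 18-24 h at 37 °C. Viability by CellTiter-Fluor fluorescence (Ex 405/Em 525) after 30 min; luciferase luminescence (BugLite, 15 min, RT) read afterwards.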
* = called active by the depositor; ? = inconclusive; · = no result shown; ! = a repeat was not active; [ ] = dose if it differs, or a comment. Unless noted, the call rests on the fitted dose curve; in most records, active means well fitted curve in the direction sought with a large enough effect; inconclusive means small, poorly fitted or top-dose-only effect, or another doubt; inactive means no such curve, though single readings can be large; an effect the other way counts as inactive or inconclusive.

SMILES	Nrf2 block	LDHA block	mIDH1 inhibitor	Nrf2 activator	ALOX12 inh	A549 viability
Cc1nc2c(cnn2C(C)C)cc1C(=O)N(C)Cc1ccccc1F	·	-14	·	·	5%	·
COc1ccc(-c2n[nH]c(=S)n2-c2ccc(C)cc2)cc1	-15%	-4	-4%	2%	18µM*	8%
O=C(CCCSc1ccc(Cl)cc1)Nc1ccccc1O	2%	-1	0%	14µM*	·	2%
CN(CC(=O)NC(=O)NCc1ccco1)Cc1ccc(Cl)cc1	·	10	·	·	12%	·
Cn1cnc(C(=O)NCc2ccc(CNC(=O)OC(C)(C)C)cc2)c1C(=O)NCc1ccc(CNC(=O)OC(C)(C)C)cc1	18µM*	-2	10%	0%	9%	1%
O=C(CC(c1cccc(F)c1)n1cccc1)Nc1ccc2c(c1)OCO2 (stereo not given)	·	3	·	·	?	·
CC(C)COC(=O)c1ccccc1	·	·	·	·	-2%[176 µM]	·
COc1ccc(NC(=O)C2C3CCC(O3)C2C(=O)O)c(C)c1 (stereo not given)	4%	5	1%	3%	-7%	0%
FC(F)Sc1ccc(NC(=S)NC(c2ccccc2)c2ccccc2)cc1	?	-4	1%	-3%	40µM*	-22%
COc1ccc(-n2c(-c3ccc(Br)cc3)n[nH]c2=S)cc1	-12%	0	9%	-1%	?	-1%
Oc1cc(O)cc(/C=C/c2ccc(O)c(O)c2)c1	?	10	-2%	1%	7.9µM*!	?
COc1cccc(-c2nc(CS(=O)(=O)CC(=O)Nc3cccc(C(F)(F)F)c3)c(C)o2)c1	·	-30*	·	·	9%	·
Cc1cc(/N=C/C=C2\N(C)c3ccccc3C2(C)C)n(CCC#N)n1	?	-2	2%	1%	-15%	15µM*
Nc1cc(S(=O)(=O)O)cc2cccc(S(=O)(=O)O)c12	·	75	·	·	?	·
Cn1ncc2c(Nc3ccc(O)cc3)nc(Cl)nc21	-14%	-6	9%	3%	12%	-3%
O=C1c2cccc3c(Nc4ccccc4Cl)c([N+](=O)[O-])cc(c23)C(=O)N1CCO	13µM*	-5	-25%	7%	?	·
O=C(OC1CCCCC1=O)c1ccc(F)cc1Cl (stereo not given)	·	1	·	·	?	·
Cc1c(O)ccc2c(CN3CCN(CCc4ccccn4)CC3)cc(=O)oc12	·	-1	·	·	-3%	·
CCC(/C=C1\Sc2ccc(OC)cc2N1CC)=C\c1sc2ccc(OC)cc2[n+]1CCCS(=O)(=O)[O-]	10µM*	3	-19%	0%	-8%	?
N#CC1(C#N)C(C(N)=O)C1c1ccccc1 (stereo not given)	-7%	-3	2%	0%	3%	-2%
NC1=NC(=O)/C(=C\c2ccc(-c3ccccc3[N+](=O)[O-])o2)S1	·	42	·	·	·	·
CCCCCn1c(=O)[nH]c2cc(C(=O)NC3CCN(Cc4ccccc4)CC3)ccc2c1=O	-13%	-8	0%	2%	0%	1%
CCN(CC)CCCNC(=O)c1nn(Cc2ccccc2)c(=O)c2ccccc12	·	7	·	·	-27%	·
CCOC(=O)c1c(Nc2cccc(C)c2)nnc(-c2ccccc2)c1-c1ccccc1	18µM*	5	14%	2%	-18%	-16%
COc1ccc2[nH]c(=O)c(-c3noc(-c4cccs4)n3)cc2c1	·	-38*	·	·	?	·
SMILES	Nrf2 block	LDHA block	mIDH1 inhibitor	Nrf2 activator	ALOX12 inh	A549 viability
CCCCn1cc(S(=O)(=O)c2ccc(C)c(C)c2)c(=O)c2cc(F)c(N(CC)CC)cc21	26µM*	1	-4%	-1%	-1%	-26%
O=S(=O)(NCc1cccnc1)c1cccn1-c1ncc(C(F)(F)F)cc1Cl	16µM*	-4	8%	0%	-13%	-12%
O=C1COc2ccc(C(=O)COC(=O)c3ccco3)cc2N1	9%	-4	-3%	0%	-2%	1%
Cc1[nH]c2ccccc2c1/C=N/NC(=S)NC(C)C	15µM*	-1	13%	5%	?	?
CC(C)c1ccccc1OCCNC(=S)NC(=O)c1cccnc1	?	-1	16%	3%	40µM*	2%
Cc1ccc(NC(=O)C2CCN(S(=O)(=O)c3ccc4c(c3)NC(=O)C(C)S4)CC2)c(Cl)c1 (stereo not given)	23µM*	-2	3%	4%	4%	-17%
